Screens (PubChem)
Only some compounds are listed: those with a hit (about 3.9% of all), similar ones and a draw of the others.
BH1578 lux ind: inducers of Vibrio cholerae quorum light production without autoinducers; V. cholerae BH1578 lux reporter, luminescence, 6 h; activation, % at 18.7 µM; actives 0.16% (n = 350,000); AID 588436; in the data active = activation mostly above about 9.7%, no sharp cut-off
FBA Mtb inh: Mtb fructose-bisphosphate aldolase inhibition; P9WQA3; purified M. tuberculosis FBA, fluorescence read-out; inhibition, % at 1 µM; actives 2.3% (n = 360,000); AID 588726
Target sequence (P9WQA3 whole entry, looked up): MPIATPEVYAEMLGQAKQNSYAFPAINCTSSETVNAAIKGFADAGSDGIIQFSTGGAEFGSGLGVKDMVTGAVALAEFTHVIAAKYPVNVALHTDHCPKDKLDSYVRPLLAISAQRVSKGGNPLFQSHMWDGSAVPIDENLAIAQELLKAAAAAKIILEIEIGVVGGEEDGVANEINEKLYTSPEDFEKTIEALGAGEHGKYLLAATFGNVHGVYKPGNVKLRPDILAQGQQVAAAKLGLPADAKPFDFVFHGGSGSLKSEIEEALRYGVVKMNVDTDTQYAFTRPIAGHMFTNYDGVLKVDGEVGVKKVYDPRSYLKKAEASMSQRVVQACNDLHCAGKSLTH
CCHF vOTU inh: CCHFV vOTU protease inhibition | inhibition, % at 11.5 µM | Pep-AMC fluorescence | AID 651958 | actives 0.55% (n = 370,000); in the data active = inhibition above about 30%
GDH-TPI counter-1: inhibits GDH-TPI coupling enzymes, artifact for Mtb FBA screen. GDH-TPI coupled enzyme counterscreen, NADH absorbance. inhibition, % at 4.8 µM. actives 1.2% (n = 360,000); in the data active = inhibition above about 30%
Mtb FBA confirm: Mtb FBA inhibition, confirmed; inhibition, % at 1 µM; shares compounds with FBA Mtb inh; purified M. tuberculosis FBA, fluorescence read-out; actives 78% (n = 5,600)
GDH-TPI counter-2: counter-screen for M. tuberculosis FBA inhibitors: GDH-TPI coupled enzyme inhibition; shares compounds with FBA Mtb inh; inhibition, % at 1 µM; actives 81% (n = 5,600); GDH-TPI coupled enzyme counterscreen, fluorescence; in the data active = inhibition above about 10%
GDH-TPI DR: GDH-TPI dose response counter-screen for Mtb FBA; shares compounds with FBA Mtb inh; GDH-TPI coupled enzyme assay, fluorescence, artifact counterscreen; IC50, µM; actives 79% (n = 170); AID 652145; call rule not given here
Of the large screens only hits and unclear results are named; the others gave an inactive call (follow-up assays come after a bar, where shown). Rule as the data show it, unless noted: active = inhibition above about 27%; inactive = the rest.

CC(=O)NCCn1c(SCC(=O)NCCc2ccc(S(N)(=O)=O)cc2)nc2ccccc2c1=O	none
Cc1ccc(/C=N/NC(=O)c2cccc3ccccc23)o1	none
COc1cccc(C(=O)NCCNc2nc3cc(C)cc(C)c3cc2C#N)c1	none (no result: BH1578 lux ind, FBA Mtb inh, GDH-TPI counter-1)
CCOC(=O)C(CC)c1cc2n(c(=O)c1C#N)CCC21OCCO1 (stereo not given)	FBA Mtb inh 69 (no result: BH1578 lux ind, GDH-TPI counter-1) | Mtb FBA confirm active | GDH-TPI counter-2 active
Cc1ccc2nc(C(C)(C)C)c(Cc3cccc(F)c3)n2c1	FBA Mtb inh 36.2 (no result: BH1578 lux ind, GDH-TPI counter-1) | Mtb FBA confirm 199.9 | GDH-TPI counter-2 172.2
Nc1nc2nccc(-c3ccccn3)n2n1	FBA Mtb inh 39 | Mtb FBA confirm active | GDH-TPI counter-2 active
COCCNc1nc(-c2ccc(Cl)cc2C)c2sccc2n1	FBA Mtb inh 69 | Mtb FBA confirm inactive | GDH-TPI counter-2 inactive
COc1ccc(-c2cc(C(F)(F)F)nc(SCC(=O)NCCCN3CCOCC3)n2)cc1	FBA Mtb inh 34.3 | Mtb FBA confirm 110.8 | GDH-TPI counter-2 84.1
Cc1cc(NC(=O)COC(=O)CNS(=O)(=O)c2c(F)cc(F)cc2Br)no1	none
CCOc1c(OC)ccc2c3c(c(=O)oc12)CCCC3	none
c1ccc2nc(N3CCCC3)c(N3CCCCC3)nc2c1	none
Fc1cccc(CCNCc2ccccn2)c1	FBA Mtb inh 30 | Mtb FBA confirm 87 | GDH-TPI counter-2 82
COc1ccc(/C=C/c2c(-c3ccc(OC)cc3)sc3ccc(N4CCOCC4)cc23)cc1	none (no result: CCHF vOTU inh)
Cc1cc(=O)oc2cc(NC(=O)Cc3ccccc3[N+](=O)[O-])ccc12	FBA Mtb inh 63.1 | Mtb FBA confirm 29.5 | GDH-TPI counter-2 18.6
O=c1c2ccccc2nc(-c2ccco2)n1CCc1ccc(O)cc1	none
CC(=O)Nc1ccc(-c2nc3cc(Cl)ccc3o2)cc1	FBA Mtb inh 29.5 | Mtb FBA confirm active | GDH-TPI counter-2 active
CCOc1c2ccc(C(=O)NCc3cc(C(F)(F)F)cc(C(F)(F)F)c3)cc2nn1CCOC	FBA Mtb inh 43 | Mtb FBA confirm 105 | GDH-TPI counter-2 64
Cc1ccc2nc(CN(C)C(=O)[C@H]3O[C@@H](n4ccc(=O)[nH]c4=O)[C@H](O)[C@@H]3O)[nH]c2c1	none (no result: BH1578 lux ind, GDH-TPI counter-1)
Cc1ccc(-n2nc(C)c3c2NC2=C(C(=O)CC(C)(C)C2)C3c2ccccc2OCC(=O)O)cc1 (stereo not given)	FBA Mtb inh 37 | Mtb FBA confirm 194 | GDH-TPI counter-2 129
COC(=O)CC1=NN(c2ccc(OC)cc2)C(=O)C1	none
Cc1ccccc1-c1cnc(C(O)c2ccc(Cl)c(F)c2)[nH]1 (stereo not given)	none
COC(=O)c1[nH]c2ccccc2c1NC(=O)CN1CCCCCC1	none
Cc1cc(=O)oc2cc(OCCc3ccccc3)ccc12	FBA Mtb inh 68 | Mtb FBA confirm inactive | GDH-TPI counter-2 inactive | GDH-TPI DR 2.5
CC(=O)Nc1cc(-c2cccc(C(=O)NCCN(C)C)c2)cn2c(-c3ccc(S(C)(=O)=O)cc3)cnc12	FBA Mtb inh 61 | Mtb FBA confirm active | GDH-TPI counter-2 active
N#Cc1nc(-c2ccccc2)oc1N1CCN(C(=O)c2ccco2)CC1	FBA Mtb inh 68 | Mtb FBA confirm 41 | GDH-TPI counter-2 32
CC(C)Oc1cccc(-c2cc(C(=O)NC(=S)N(C)c3ccccc3C(=O)O)c3ccccc3n2)c1	FBA Mtb inh 42.3 | Mtb FBA confirm inactive | GDH-TPI counter-2 inactive
Cc1cc(=O)oc2cc(OCCCC[n+]3ccccc3)ccc12	FBA Mtb inh 35 | Mtb FBA confirm 169 | GDH-TPI counter-2 active
Nc1ccccc1C(=O)NCCCN1CCOCC1	FBA Mtb inh 67.2 | Mtb FBA confirm 76.5 | GDH-TPI counter-2 76.0
C[C@@H]1CN([C@@H](C)CO)S(=O)(=O)c2ccc(C#CC3CCCCC3)cc2O[C@@H]1CN(C)Cc1cccnc1	none
Clc1cncc(Cl)c1NNc1c2ccccc2nc2ccccc12	FBA Mtb inh 39 | Mtb FBA confirm 81 | GDH-TPI counter-2 66
CCOC(=O)c1ccc(NC(=O)C(=O)NCCc2ccc(OC)cc2)cc1	FBA Mtb inh 50.4 | Mtb FBA confirm 115.9 | GDH-TPI counter-2 106.3
C=CCOc1ccc2c(OC)c3ccoc3nc2c1OC	FBA Mtb inh 87 | Mtb FBA confirm 40 | GDH-TPI counter-2 28
COc1ccc(-c2cc(C)no2)cc1S(=O)(=O)Nc1cccc(C)c1	none
O=C(NCCN1CCOCC1)c1cc(S(=O)(=O)Nc2ccccc2F)c(Cl)cc1Cl	none
CCOC(=O)c1nc2cc3n(c(C)c-2c1C)C(C)C(C)=C3C (stereo not given)	FBA Mtb inh 37 | Mtb FBA confirm 63 | GDH-TPI counter-2 50
CC(=O)CSc1nc(-c2ccccc2)c(-c2ccccc2)o1	FBA Mtb inh 50 | Mtb FBA confirm 61 | GDH-TPI counter-2 44
CCOC(=O)Cc1c(C)nc2c(-c3ccccc3)c(-c3ccccc3)[nH]n2c1=O	FBA Mtb inh 72 (no result: CCHF vOTU inh) | Mtb FBA confirm 58 | GDH-TPI counter-2 41
Cc1ccc(CNC(=O)CN(C(=O)C2(C)CC(=O)N=C3C=CC=CN32)c2cccc(C)c2C)cc1 (stereo not given)	FBA Mtb inh 111 | Mtb FBA confirm 93 | GDH-TPI counter-2 86
COc1cc(-n2c(N)c(C(=O)NCc3ccco3)c3nc4ccccc4nc32)cc(OC)c1OC	none
Cc1cc2nc(-c3cccnc3SCC(=O)NCc3ccco3)[nH]c2cc1C	FBA Mtb inh 40 | Mtb FBA confirm inactive | GDH-TPI counter-2 inactive
N#Cc1c2c(c(NCCCN3CCOCC3)n3c1nc1ccccc13)CCC2	FBA Mtb inh 27 | Mtb FBA confirm 52 | GDH-TPI counter-2 60
O=C(c1ccc(Cl)c(S(=O)(=O)N2CCCC2)c1)N1CCN(c2ccc(F)cc2)CC1	none
Cc1cc(NS(=O)(=O)c2ccc(NC(=O)N[C@H](C(=O)O)C(C)C)cc2)no1	none
COc1ccc(Cl)cc1-c1cc(C(=O)NCc2cc(C(F)(F)F)cc(C(F)(F)F)c2)[nH]n1	none
CCCCN(CC)CCCNC(=O)c1cc2c(=O)n(CC)c3ccccc3c2s1	FBA Mtb inh 79 | Mtb FBA confirm inactive | GDH-TPI counter-2 inactive
FC(F)(F)c1ccc(-c2nc(=S)[nH][nH]2)cc1	none
CCOC(=O)Cc1c(C)nc2c(-c3ccccc3)c[nH]n2c1=O	FBA Mtb inh 85 | Mtb FBA confirm 176 | GDH-TPI counter-2 172
COc1cc2c(cc1NC(=S)Nc1ccccc1C)oc1ccccc12	FBA Mtb inh 111, GDH-TPI counter-1 36 | Mtb FBA confirm 56 | GDH-TPI counter-2 43
CCCC(C(=O)Nc1ccc2c(C)cc(=O)oc2c1)c1ccccc1 (stereo not given)	FBA Mtb inh 27.9 | Mtb FBA confirm inactive | GDH-TPI counter-2 inactive | GDH-TPI DR 2.81
COCCCN1C(=O)C(CC(=O)NC2CCCCC2)CC(C(=O)N(C(C)C)C(C)C)=C1C (stereo not given)	none (no result: BH1578 lux ind, GDH-TPI counter-1)
Nn1c(SCC(=O)Nc2ccc(F)cc2F)nnc1C1CCCCC1	none
CCCCNc1ccccc1C(=O)OCC(=O)Nc1ccc(S(N)(=O)=O)cc1	FBA Mtb inh 48 | Mtb FBA confirm 34 | GDH-TPI counter-2 23
